Experimental data reported in PubChem BioAssay (NCATS).
“And” between values parts separate entries of the source, which are not always exact repeats. Equal values may be shown once. Records with an inconclusive call do not appear. The source made the active and inactive calls. Unless noted, calls follow the shape of the full dose curve. Numbered stars: 1 amine (or outer) side, 2 acyl side, 3 side chain; on linkers, the order of the positions; unused ones are H or OH. Bridge positions count the residues as written; N and C are the ends. Square brackets hold non-standard residues; d marks the D form. Peptide text beside a SMILES is read from it. I, II: the chains in the order shown. Actinocin(9to1) = Cc1c2oc3c(C)ccc(C(=O)[*:1])c3nc-2c(C(=O)[*:2])c(N)c1=O; NMeV = CN[C@H](C(=O)O)C(C)C; Sar = CNCC(=O)O

System: not listed separately
Experiment: AP1 Signaling Pathway (AID 357; active = well fitted curve in either direction with a large enough effect, not every such curve was filed as active;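 also: ME-180 reporter cells stimulated with EGF at its EC50 level; % is scaled to controls: 0 for no effect and ±100 for the full control effect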)
Conditions: ME-180 (cervical carcinoma) AP-1-bla reporter, EGF-induced, beta-lactamase ratio, 5 h; at 17.2 µM (top of the series)
How it was run: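 Cells are seeded overnight, exposed to compound titrations and an EC50 level of EGF for 5 hours at 37 °C, then loaded with CCF4 dye for 2.5 hours. Beta-lactamase activity under the AP-1 element is read as a blue/green ratio.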

For `CC(C)(Oc1ccc(Cl)cc1)C(=O)O`, which activity change, negative = inhibition is on record?
Its activity change, negative = inhibition is -0.859% (inactive).

With `O=C1c2ccccc2C(=O)C1c1ccccc1` as the compound, how does the activity change, negative = inhibition read?
The activity change, negative = inhibition was -0.252% (inactive).

For `CC(=O)O[C@H]1C[C@@H]2CC[C@@H]3[C@H](CC[C@@]4(C)[C@H]3C[C@H]([N+]3(C)CCCCC3)[C@@H]4OC(C)=O)[C@@]2(C)C[C@@H]1[N+]1(C)CCCCC1`, which activity change, negative = inhibition is on record?
The activity change, negative = inhibition was 10.4% (inactive).

Which activity change, negative = inhibition does the source give for `CC(=O)OCC(=O)[C@@]1(O)CC[C@H]2[C@@H]3CCC4=CC(=O)C=C[C@]4(C)[C@H]3[C@@H](O)C[C@@]21C` here?
The activity change, negative = inhibition was 11.9% (inactive).

For `CCCCOc1ccc(OCCCN2CCOCC2)cc1`, which activity change, negative = inhibition is on record?
Its activity change, negative = inhibition is 5.36% (inactive) and -1.05% (inactive).

Which activity change, negative = inhibition does the source give for `COc1ccc(CCN2CCC(Nc3nc4ccccc4n3Cc3ccc(F)cc3)CC2)cc1` here?
The activity change, negative = inhibition was -6.26% (inactive) and 6.64% (inactive).

With `C[C@@H]1C[C@H]2[C@@H]3CCC4=CC(=O)C=C[C@]4(C)[C@@]3(F)[C@@H](O)C[C@]2(C)[C@H]1C(=O)CO` as the compound, how does the activity change, negative = inhibition read?
Its activity change, negative = inhibition is 0.15% (inactive).

For `CN(C)CCOc1ccccc1Cc1ccccc1`, which activity change, negative = inhibition is on record?
Its activity change, negative = inhibition is 16.9% (inactive).

Which activity change, negative = inhibition does the source give for `CC(C)N=C(N)/N=C(\N)Nc1ccc(Cl)cc1` here?
Its activity change, negative = inhibition is -0.245% (inactive).

For `CC(CCc1ccccc1)NCC(O)c1ccc(O)c(C(N)=O)c1` (stereo not drawn), which activity change, negative = inhibition is on record?
The activity change, negative = inhibition was 5.69% (inactive).

Which activity change, negative = inhibition does the source give for `C[C@H](CCC(=O)O)[C@H]1CC[C@H]2[C@@H]3C(=O)C[C@@H]4CC(=O)CC[C@]4(C)[C@H]3CC(=O)[C@]12C` here?
Its activity change, negative = inhibition is 8.36% (inactive).

With `CCCCC(=O)O[C@]1(C(=O)CO)CC[C@H]2[C@@H]3CCC4=CC(=O)CC[C@]4(C)[C@H]3[C@@H](O)C[C@@]21C` as the compound, how does the activity change, negative = inhibition read?
Its activity change, negative = inhibition is 5.88% (inactive).

Target: Cytochrome P450 1A2 (Homo sapiens) (UniProt P05177)
Experiment: p450-cyp1a2 (AID 410); also: potency is read from the fitted curve at half-maximal effect;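 as to activity change, negative = inhibition: -100% = full effect of reference inhibitor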
Conditions: recombinant CYP1A2, luciferin-ME demethylation, luminescence; series mostly up to 25.6 µM; activity change, negative = inhibition: at the top concentration
How it was run: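 Human CYP1A2 (20nM) demethylated Luciferin-ME at its Km (100uM) in 100mM KPO4. After 10 min compound preincubation, NADPH regeneration ran the reaction 60 min at room temperature. Luciferin was read by luminescence, normalized to 57 uM furafylline.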

Sequence of Cytochrome P450 1A2 (Homo sapiens) (P05177 whole entry, looked up): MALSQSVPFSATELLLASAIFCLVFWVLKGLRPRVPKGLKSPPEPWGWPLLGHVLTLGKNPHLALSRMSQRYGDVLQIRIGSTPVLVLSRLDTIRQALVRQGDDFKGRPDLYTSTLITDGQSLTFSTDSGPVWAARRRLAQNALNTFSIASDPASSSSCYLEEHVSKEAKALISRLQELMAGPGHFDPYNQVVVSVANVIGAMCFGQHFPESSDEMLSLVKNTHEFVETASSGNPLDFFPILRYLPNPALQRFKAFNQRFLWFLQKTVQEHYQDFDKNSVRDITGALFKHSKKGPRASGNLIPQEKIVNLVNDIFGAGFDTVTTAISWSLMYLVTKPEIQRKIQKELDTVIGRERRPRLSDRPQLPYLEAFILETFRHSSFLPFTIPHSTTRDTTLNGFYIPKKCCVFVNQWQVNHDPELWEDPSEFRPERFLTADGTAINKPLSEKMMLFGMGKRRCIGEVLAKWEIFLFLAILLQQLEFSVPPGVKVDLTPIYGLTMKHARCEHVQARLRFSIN

With `CNCC[C@@H](Oc1ccccc1C)c1ccccc1` as the compound, how does the Potency read?
Its Potency is 15.8 µM (active).

For `C[C@@H]1CN(CCCn2c3ccccc3c3ccccc32)C[C@H](C)N1`, which Potency is on record?
Its Potency is 0.794 µM (active).

With `NC(=NCCCCCCN=C(N)/N=C(\N)Nc1ccc(Cl)cc1)/N=C(\N)Nc1ccc(Cl)cc1` as the compound, how does the Potency read?
The Potency was 15.8 µM (active).

Which “activity change, negative = inhibition” value does the source give for `CC[N+](CC)(CCNC(=O)C(=O)NCC[N+](CC)(CC)Cc1ccccc1Cl)Cc1ccccc1Cl` here?
Its value is -26.2% [at 57 µM] (inactive).

Which “activity change, negative = inhibition” value does the source give for `CN1[C@@H]2CC[C@H]1CC(OC(=O)c1c[nH]c3ccccc13)C2` (stereo partly drawn) here?
The value was 0.4% [at 57 µM] (inactive).

For `CN1CCC(=C2c3ccccc3Sc3ccccc32)CC1`, which “activity change, negative = inhibition” value is on record?
Its value is -17.4% (inactive).

System: not listed separately
Experiment: Cell Viability - BJ (AID 421);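 also: potency is read from the fitted curve at half-maximal effect; cells exposed to compound for 40 hours at 37 °C before readout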
Conditions: BJ fibroblast viability, qHTS
How it was run: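 Cytotoxicity as drop in intracellular ATP (CellTiter-Glo, 20 min RT) after 40 hr compound exposure of BJ fibroblasts at 37 °C. Titrations scaled between DMSO and 100 uM tamoxifen, Hill-fitted for AC50.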

Which Potency does the source give for `CC/C(=C(/CC)c1ccc(O)cc1)c1ccc(O)cc1` here?
Its Potency is > 92 µM (inactive).

With `CN(C)/N=N/c1nc[nH]c1C(N)=O` as the compound, how does the Potency read?
The Potency was > 92 µM (inactive).

With `O=C(O)CCCCC(=O)O` as the compound, how does the Potency read?
The Potency was > 92 µM (inactive).

With `C[C@]12CC[C@@H]3c4ccc(O)cc4CC[C@H]3[C@@H]1CC[C@@H]2O` as the compound, how does the Potency read?
The Potency was > 92 µM (inactive).

With `Cc1c2oc3c(C)ccc(C(=O)N[C@@H]4C(=O)N[C@H](C(C)C)C(=O)N5CCC[C@H]5C(=O)N(C)CC(=O)N(C)[C@@H](C(C)C)C(=O)O[C@@H]4C)c3nc-2c(C(=O)N[C@@H]2C(=O)N[C@H](C(C)C)C(=O)N3CCC[C@H]3C(=O)N(C)CC(=O)N(C)[C@@H](C(C)C)C(=O)O[C@@H]2C)c(N)c1=O` (I: T[dV]P[Sar][NMeV] / II: T[dV]P[Sar][NMeV]; ester I:1-I:C, II:1-II:C; linker I:N-II:N via Actinocin(9to1)) as the compound, how does the Potency read?
Its Potency is 0.00132 µM (active).

For `C=CCc1ccc(O)c(OC)c1`, which Potency is on record?
The Potency was > 92 µM (inactive).

For `COC1=CC(=O)C[C@@H](C)[C@]12Oc1c(Cl)c(OC)cc(OC)c1C2=O`, which Potency is on record?
The Potency was > 92 µM (inactive).

Which Potency does the source give for `CC(O)C(=O)O` (stereo not drawn) here?
The Potency was > 92 µM (inactive).

For `O=c1ccc2ccccc2o1`, which Potency is on record?
The Potency was > 92 µM (inactive).

With `CCCCCCc1ccc(O)cc1O` as the compound, how does the Potency read?
Its Potency is > 92 µM (inactive).

Which Potency does the source give for `Nc1ccc(C(=O)O)cc1` here?
The Potency was > 92 µM (inactive).

For `O=C1OC(c2ccc(O)cc2)(c2ccc(O)cc2)c2ccccc21`, which Potency is on record?
The Potency was > 92 µM (inactive).

With `COc1cccc2c1C(=O)c1c(O)c3c(c(O)c1C2=O)C[C@@](O)(C(=O)CO)C[C@@H]3O[C@H]1C[C@H](N)[C@H](O)[C@H](C)O1` as the compound, how does the Potency read?
The Potency was 0.177 µM (active).

System: not listed separately
Experiment: Cell Viability - Hek293 (AID 427;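 active = compounds whose dose-response curve shows a full or clear partial loss of cell viability, called from curve shape rather than a numeric limit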;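 also: potency is read from the fitted curve at half-maximal effect; cells exposed to compound for 40 hours at 37 °C before reading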)
Conditions: qHTS
How it was run: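 Luminescent ATP content (CellTiter-Glo, 20 min at room temperature) was measured after a 40 hr, 37 °C compound exposure of HEK293 cells. AC50 values came from Hill-equation fits of qHTS concentration-response data normalized to DMSO and 100 uM tamoxifen.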

For `CN(C)/N=N/c1nc[nH]c1C(N)=O`, which Potency is on record?
The Potency was > 92 µM (inactive).

With `O=C(O)CCCCC(=O)O` as the compound, how does the Potency read?
The Potency was > 92 µM (inactive).

With `Cc1c2oc3c(C)ccc(C(=O)N[C@@H]4C(=O)N[C@H](C(C)C)C(=O)N5CCC[C@H]5C(=O)N(C)CC(=O)N(C)[C@@H](C(C)C)C(=O)O[C@@H]4C)c3nc-2c(C(=O)N[C@@H]2C(=O)N[C@H](C(C)C)C(=O)N3CCC[C@H]3C(=O)N(C)CC(=O)N(C)[C@@H](C(C)C)C(=O)O[C@@H]2C)c(N)c1=O` (I: T[dV]P[Sar][NMeV] / II: T[dV]P[Sar][NMeV]; ester I:1-I:C, II:1-II:C; linker I:N-II:N via Actinocin(9to1)) as the compound, how does the Potency read?
The Potency was 0.00102 µM (active).

For `C=CCc1ccc(O)c(OC)c1`, which Potency is on record?
The Potency was > 92 µM (inactive).

For `COC1=CC(=O)C[C@@H](C)[C@]12Oc1c(Cl)c(OC)cc(OC)c1C2=O`, which Potency is on record?
The Potency was > 92 µM (inactive).

Which Potency does the source give for `CC(O)C(=O)O` (stereo not drawn) here?
Its Potency is > 92 µM (inactive).

With `NC(=NCCCCCCN=C(N)/N=C(\N)Nc1ccc(Cl)cc1)/N=C(\N)Nc1ccc(Cl)cc1` as the compound, how does the Potency read?
The Potency was 45.6 µM (active).

For `O=c1ccc2ccccc2o1`, which Potency is on record?
The Potency was > 92 µM (inactive).

With `CCCCCCc1ccc(O)cc1O` as the compound, how does the Potency read?
The Potency was > 92 µM (inactive).

For `Nc1ccc(C(=O)O)cc1`, which Potency is on record?
Its Potency is > 92 µM (inactive).

For `O=C1OC(c2ccc(O)cc2)(c2ccc(O)cc2)c2ccccc21`, which Potency is on record?
The Potency was > 92 µM (inactive).

Which Potency does the source give for `COc1cccc2c1C(=O)c1c(O)c3c(c(O)c1C2=O)C[C@@](O)(C(=O)CO)C[C@@H]3O[C@H]1C[C@H](N)[C@H](O)[C@H](C)O1` here?
The Potency was 0.0255 µM (active).
